Activity change, negative = inhibition data for 84 molecules are collected here from PubChem BioAssay AID504652 (National Center for Advancing Translational Sciences (NCATS), 2011).

The structures appear in SMILES notation. “And” between values parts separate entries of the source, which are not always exact repeats. Identical values can stand only once. Screen size: about 360,000 compounds; about 11,000 (3.1%) were called active. This is one part of a sample in which actives are shown more often than they occur. A number with no mark means an inactive call. Rule as the data show it: active = activity change below about -30%; inactive = the rest.
% is scaled to controls: 0 for no effect and ±100 for the full control effect.

The target in this assay is D(1A) dopamine receptor (Homo sapiens) (UniProt P21728). Description: Antagonist of Human D 1 Dopamine Receptor: qHTS. Conditions: HEK293 TREx D1 cells, calcium flux, dopamine EC80; at 10 µM; active compounds read low. Summed up: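 Cells carrying a force-coupled, tetracycline-inducible human D1 receptor report calcium flux. Each well gets a 10 s baseline, compound with 180 s monitoring, then an EC80 dopamine stimulus with a second 180 s kinetic read.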
Chain of D(1A) dopamine receptor (Homo sapiens) (P21728 whole entry, looked up): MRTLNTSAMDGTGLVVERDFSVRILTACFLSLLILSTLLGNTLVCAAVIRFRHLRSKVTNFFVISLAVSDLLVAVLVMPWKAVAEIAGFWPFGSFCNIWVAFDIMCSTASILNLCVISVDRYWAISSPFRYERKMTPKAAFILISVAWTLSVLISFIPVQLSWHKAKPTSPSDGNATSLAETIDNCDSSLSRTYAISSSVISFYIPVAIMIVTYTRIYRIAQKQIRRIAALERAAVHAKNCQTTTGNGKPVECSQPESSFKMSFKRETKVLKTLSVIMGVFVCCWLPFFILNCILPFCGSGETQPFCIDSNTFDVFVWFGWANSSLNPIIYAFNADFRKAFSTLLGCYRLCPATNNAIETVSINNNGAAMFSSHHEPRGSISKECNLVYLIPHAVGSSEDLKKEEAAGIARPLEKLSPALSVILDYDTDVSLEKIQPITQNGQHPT
On the technique in general: qHTS replaces the single test concentration by a dilution series.
For the molecule `COc1ccc(CCNC(=O)c2ccc(CSCc3ccc(C)cc3)o2)cc1OC`, the activity change, negative = inhibition was -24.7%.

Consider `COc1ccc(C(=O)NCC(c2ccc(N(C)C)cc2)N2CCc3ccccc32)c(OC)c1` (centres undefined), for which the activity change, negative = inhibition is -5.15%. Next, `COc1ccccc1OCCNCC(O)COc1cccc2[nH]c3ccccc3c12` (centres undefined): -58.7% (active) and -69% (active).

For `Nc1cccc(-c2cc(-c3ccccc3)nc(-c3cccc(N)c3)n2)c1`, the activity change, negative = inhibition is -35% (active). Under `Cc1ccc2oc(C(=O)Nc3ccc(S(=O)(=O)N4CCCCCC4)cc3)cc(=O)c2c1` stands -13.8%; under `N/C(=N\OC(=O)CCc1ccccc1)c1ccc(Cl)cc1`, -6.68%. Next, `Cc1cccc(N2CCN(C(=O)c3cnc(N4CCCC4)nc3C)CC2)c1C`: 10%; `CC(=O)Nc1cccc(C(=O)OCC(=O)c2ccc3c(c2)OCO3)c1`: -0.144%; `Cc1cc(C)cc(NC(=O)CCCc2nc(-c3ccccc3Cl)no2)c1`: 5.87%. Under `O=C(NC1CCCCC1)c1ccc2c(c1)N(Cc1ccc(Cl)cc1)C(=O)c1ccccc1S2=O` (centres undefined) stands -15.6%; under `CC(=O)c1cccc(NC(=O)c2nc(-c3ccccc3)n(-c3cccc(C)c3)n2)c1`, -15.7%; under `COc1ccc(OC)c(-n2nnc3c(sc4nc(C)c(Br)c(C)c43)c2=O)c1`, -6.84%. `O=S(=O)(Oc1ccccc1C(=S)N1CCOCC1)c1ccc(Cl)cc1`: the activity change, negative = inhibition was -1.41%.

For the molecule `Cn1c(=O)nc2n(-c3ccc(Br)cc3)c3cccc(Cl)c3cc-2c1=O`, the activity change, negative = inhibition is -15.6%. Under `O=C(CN1C(=O)COc2ccccc21)Nc1ccc(F)cc1` stands 4.15%; under `Cc1ccc(N=C2NC(=O)/C(=C/C=C/c3ccco3)S2)cc1C`, -15.5%; under `O=C(C1CC1)N1CCc2cc(Br)cc(S(=O)(=O)N3CCN(c4ccccc4F)CC3)c21`, -2.36%. For `CC1CCCN(S(=O)(=O)c2ccc3[nH]c(=O)cc(C(=O)NCCc4ccc(Cl)cc4)c3c2)C1` (centres undefined), the activity change, negative = inhibition was 15.9%. Under `Cc1ccc(C)c(N2CCN(S(=O)(=O)c3ccc4c(c3)C(C(C)C)C(=O)N4)CC2)c1` (centres undefined) stands -23.5%; under `CC1CCN(c2c(NCc3ccc(C(=O)NCc4ccccc4)cc3)c(=O)c2=O)CC1`, -34.3% (active); under `COc1cccc(CNC(=O)Cc2csc(Nc3nc(=S)[nH]c4ccccc34)n2)c1`, -0.499%.

`Cc1ccc(C(=O)N/C(=C\c2cn(C)c3ccccc23)C(=O)N2CCN(C)CC2)cc1`: the activity change, negative = inhibition is 10.2%. In the case of `O=C1CSC(=S)N1/N=C/c1ccc(O)c([N+](=O)[O-])c1`, the activity change, negative = inhibition is -20.2%. Next, `Cc1cccc(NC(=S)NCCc2ccc(Cl)cc2)c1C`: -8.27%; `CCC(=O)N1CCc2cc(CNC(=O)Nc3ccccc3Cl)ccc21`: 8.55%; `CC1CCN(S(=O)(=O)c2ccc3c(ccn3CCC(=O)NCc3ccc(N(C)C)cc3)c2)CC1`: -72.7% (active).

Regarding `COc1ccc(S(=O)(=O)N2CCCCC2)cc1Br`, the activity change, negative = inhibition was -47.9% (active). Under `COc1cccc(NC(=O)CN(C)C(=O)/C=C/c2cc(OC)ccc2OC)c1` stands 24.2%. Take `NS(=O)(=O)c1ccc2nc(NC(=O)COc3ccccc3)sc2c1`: the activity change, negative = inhibition is -38.3% (active). Under `CCOC(=O)c1ccc(NC(=O)CCn2cnnn2)cc1` stands 14.2%. Under `CCOc1ccccc1NC(=O)CN1CCCN(Cc2cccc(Cl)c2)S1(=O)=O` stands 2.3%. Next, `COc1ccc(S(=O)(=O)NCC(c2ccc(N(C)C)cc2)N2CCc3ccccc32)cc1OC` (centres undefined): -64.5% (active).

Consider `COc1ccc(-c2nc(SCC(=O)N3CCCCC3C)n[nH]2)cc1` (centres undefined), for which the activity change, negative = inhibition was 9.65%. Under `Nc1ncc(S(=O)(=O)Nc2ccc(OC(F)(F)F)cc2)cn1` stands 18%; under `COc1cc(NC(=O)c2cc([N+](=O)[O-])ccc2Br)ccc1NC(=O)c1ccco1`, -45.2% (active). Next, `COc1ccc(S(=O)(=O)c2cn(C)c3cc(N4CCCCC4)c(F)cc3c2=O)cc1`: -5.11%; `CC(=O)Oc1ccccc1C(=O)Nc1ncc([N+](=O)[O-])s1`: -33.9% (active). Under `Cc1cccc(CSc2nc3ccncc3n2Cc2ccc(C(=O)O)cc2)c1` stands 14.5%. With `Nc1cc(N)nc(SCC(=O)Nc2cccc(S(=O)(=O)N3CCCCC3)c2)n1`, the activity change, negative = inhibition was -7.32%. Under `CCOc1ccc(C2CC(=O)c3c([nH]c(C(=O)OCc4ccccc4)c3C)C2)cc1` (centres undefined) stands -22.3%; under `Cn1c(COc2ccccc2C(C)(C)C)nc2ccccc21`, -65.7% (active); under `Cc1cc(F)ccc1NC1(c2ccccc2)C(=O)c2ccccc2C1=O`, -5.68%. With `COc1ccc(NS(=O)(=O)c2ccc(Oc3c(C#N)cccc3C#N)cc2)cc1`, the activity change, negative = inhibition is -44.8% (active). Next, `COc1ccc(NC(=O)COCc2cc(-c3ccco3)on2)cc1`: 8.36%; `COc1ccccc1C(=O)NCCC(=O)NC(C)CCc1ccccc1` (centres undefined): -3.06%; `Cc1[nH]n(C)c(=O)c1N=Nc1ccc(S(C)(=O)=O)cc1`: -33.8% (active). Next, `Cc1ccc(NC(=O)Cn2c(=O)n(-c3ccccc3)c(=O)c3c4c(sc32)CCCC4)cc1`: -4.05%; `c1ccc2c(c1)OCC(CNc1ncnc3nc[nH]c13)O2` (centres undefined): -86.7% (active).

Take `CCNS(=O)(=O)c1ccc(NC(=O)Nc2cccc(OC)c2)cc1`: the activity change, negative = inhibition is -47.6% (active). Next, `Cc1ccsc1C1C(C#N)=C(N)OC2=C1C(=O)CC(C)C2` (centres undefined): -22.6%; `COc1ccc(-c2nc(C)c(CCNC(=O)c3ccc(C(F)(F)F)cc3)s2)cc1OC`: -4.09%. On to `O=C(O)c1cc(S(=O)(=O)N(Cc2ccccc2)c2ccccc2)ccc1Cl`, for which the activity change, negative = inhibition is 11.6%. Next, `O=C(NCc1ccco1)c1cccn2c(=O)c3c4c(sc3nc12)CCCC4`: -112% (active); `O=C(NCc1ccco1)/C(=C/c1cccc([N+](=O)[O-])c1)NC(=O)c1ccco1`: -9.94%; `COC(=O)c1scc(-c2ccc(C)cc2)c1S(=O)(=O)Nc1cc(Cl)c(OC)cc1OC`: 10.2%.

`Cc1ccc2c(c1)-c1c(cnn1CC(=O)Nc1ccccc1C#N)CO2`: the activity change, negative = inhibition was 23.7%. Next, `CCn1c(=O)cc(OCC(=O)Nc2cc(Cl)c(OC)cc2OC)c2ccccc21`: 1.43%; `COC(=O)c1cc(NC(=O)c2cccnc2)ccc1N1CCOCC1`: 1.15%. Next, `CC(=O)Cc1nsc(NC(=O)c2ccc(Cl)cc2Cl)n1`: -11.9%. For the molecule `CCOCCCNC(=O)c1c(NC(=O)c2nc(SC)ncc2Cl)sc2c1CCCC2`, the activity change, negative = inhibition is -26.2%. Next, `COc1ccc(C(C)=O)cc1COc1ccc(Cl)c(C)c1`: 0.455%; `COc1ccc(C(=O)COC(=O)c2ccc3ccccc3n2)cc1`: -5.41%; `CC(=O)Nc1ccc2nc(SCCOc3cc(C)cc(C)c3)sc2c1`: -35.7% (active). Under `CCOC(=O)c1cnc2c(C)cc(C)cc2c1Nc1ccc(N2CCOCC2)cc1` stands 15.4%; under `Cc1ccc(NC(=O)CN2C(=O)C(c3ccc(F)cc3)=NC23CCCCCC3)c(C)c1`, 2.24%. Next, `Cc1ccc(S(=O)(=O)NCc2nc3nc(C)cc(C)n3n2)cc1`: -1.58%; `Nc1ccc(C(=O)N2CCN(S(=O)(=O)c3ccc(Cl)cc3)CC2)cc1[N+](=O)[O-]`: -1.4%.

For the molecule `CCn1cc(CN2CCC(C(=O)Nc3cccc(-c4cccc(Cl)c4)c3)CC2)c(C)n1`, the activity change, negative = inhibition is -1.32%. On to `COc1ccccc1CNC(=O)C(Cc1ccccc1)NS(=O)(=O)c1ccc2c(c1)oc(=O)n2C` (centres undefined), for which the activity change, negative = inhibition was 3.15%. Under `COc1ccc(F)cc1S(=O)(=O)NCC(c1ccc2c(c1)OCO2)N1CCN(C)CC1` (centres undefined) stands -2.95%; under `COc1ccc(NC(=O)C2CCN(S(=O)(=O)c3ccc4[nH]c(=O)oc4c3)CC2)c(OC)c1`, 1.07%; under `CCOC(=O)c1c(C)c(C(=O)NCCc2ccc(S(N)(=O)=O)cc2)c(C)n1CC`, -3.79%. `Cc1ccc2nc(NC3=NCN(CCc4ccccc4)CN3)nc(C)c2c1`: the activity change, negative = inhibition was 8.22%. Under `CCCN1CCN(CCCNC(=O)Cn2nc(CC)n3c(cc4occc43)c2=O)CC1` stands -17.4%. Next, `O=S(=O)(c1ccc2c(c1)OCCCO2)N1CCN(S(=O)(=O)c2c(F)cccc2F)CC1`: -7.05%. Under `O=S(=O)(NC1CC1)c1ccc2c3c(cccc13)CC2` stands -23.6%. Consider `COc1ccccc1NC(=O)CCC(=O)N1CC(C)Oc2ccc(C)cc21` (centres undefined), for which the activity change, negative = inhibition was 7.34% and 2.65%. Next, `Cc1cc2c(s1)c1cnn(Cc3c(F)cccc3Cl)c(=O)c1n2C`: 15.1%. Next, `CC1CN(C(=O)CCC(=O)NCCCN2CCC(Cc3ccccc3)CC2)c2cc(Cl)ccc2O1` (centres undefined): -43.5% (active); `COc1ccc(CNC(=O)Cc2coc3ccc(C(C)C)cc23)cc1`: -5.84%. Next, `O=C(Nc1ccncc1)c1ccccc1[N+](=O)[O-]`: -0.321%; `O=C(Nc1ccc(OC(F)(F)F)cc1)C1CCCN(S(=O)(=O)c2ccc(Br)s2)C1` (centres undefined): -19.1%. For the molecule `O=C(NCc1ccc(Cl)cc1)c1cc(=O)nc2sc(-c3ccccc3)nn12`, the activity change, negative = inhibition was 0.956%.

`Cc1cc(Cl)c(S(=O)(=O)NCC2CCCO2)cc1OCC(N)=O` (centres undefined): the activity change, negative = inhibition was -3.64%.
